# Test results taken from the supplement of paper PMC9262897, “Low-cost anti-mycobacterial drug discovery using engineered E. coli” (Nature Communications, 2022).
# Counter-ions that a name gives are not always drawn. ± gives the standard deviation of the averaged measurements.
# Test system: E. coli TESEC Alr+ wild-type control
# Experiment: growth (OD600 after 10 h); higher = more growth (less inhibition)
# Conditions: compound 0.1 mM; raw OD600 reference: median of DMSO wells 0.49, cell-free background 0.052
# Protocol: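 TESEC Mtb Alr E. coli (ΔaraC ΔtolC ΔentC Δalr ΔdadX, arabinose-inducible Mtb Alr) or the Alr+ wild-type control strain, grown in defined M9-fructose medium without D-alanine in 96-well plates with Prestwick library compounds at 0.1 mM and 1% DMSO. Low Alr induction is 0.1 µM arabinose and high induction is 10 mM arabinose.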
row,SMILES,growth
1,CC1C=CC=CCCC=CC=CC=CC=CC(OC2OC(C)C(O)C(N)C2O)CC2OC(O)(CC(O)C(O)CCC(O)CC(O)CC(O)CC(=O)OC(C)C(C)C1O)CC(O)C2C(=O)O (stereo not given) [Nystatine],0.471 ± 0.021
2,CC(C)C[C@H]1C(=O)N2CCC[C@H]2[C@]2(O)O[C@](NC(=O)[C@@H]3C=C4c5cccc6[nH]c(Br)c(c56)C[C@H]4N(C)C3)(C(C)C)C(=O)N12 [Bromocryptine mesylate],0.511 ± 0.046
3,CCNCC(O)c1cccc(O)c1 (stereo not given) [Etilefrine hydrochloride],0.446 ± 0.011
4,CCOC(=O)c1cncn1[C@H](C)c1ccccc1 [Etomidate],0.397 ± 0.013
5,CC(O)(CS(=O)(=O)c1ccc(F)cc1)C(=O)Nc1ccc(C#N)c(C(F)(F)F)c1 (stereo not given) [Bicalutamide],0.3777 ± 0.0027
6,CC[C@@H](CO)NC(=O)[C@@H]1C=C2c3cccc4[nH]cc(c34)C[C@H]2N(C)C1 [Methylergometrine maleate],0.523 ± 0.018
7,CN1[C@@H]2CC[C@H]1C[C@@H](OC(=O)[C@H](CO)c1ccccc1)C2 [Hyoscyamine (L)],0.468 ± 0.045
8,O=C(CCCN1CCC2(CC1)C(=O)NCN2c1ccccc1)c1ccc(F)cc1 [Spiperone],0.509 ± 0.042
9,"CCC1(c2ccc(N)cc2)CCC(=O)NC1=O (stereo not given) [Glutethimide, para-amino]",0.445 ± 0.022
10,COc1ccc(OC)c(C(O)C(C)N)c1 (stereo not given) [Methoxamine hydrochloride],0.458 ± 0.037
11,O=C1CC[C@@]2(O)[C@H]3Cc4ccc(O)c5c4[C@@]2(CCN3CC2CC2)[C@H]1O5 [Naltrexone hydrochloride dihydrate],0.496 ± 0.022
12,CO[C@]12C[C@@H](COC(=O)c3cncc(Br)c3)CN(C)[C@@H]1Cc1cn(C)c3cccc2c13 [Nicergoline],0.481 ± 0.049
13,CN(C)[C@@H]1C(=O)C(C(N)=O)=C(O)[C@@]2(O)C(=O)C3=C(O)c4c(O)cccc4[C@@](C)(O)[C@H]3C[C@@H]12 [Tetracycline hydrochloride],0.0518 ± 0.0007
14,CC(C)c1cccc(C(C)C)c1O [Propofol],0.55 ± 0.038
15,NC(=O)CN1CCCC1=O [Piracetam],0.491 ± 0.12
16,CCC1(c2cccc(O)c2)CCCCN(C)C1 (stereo not given) [Meptazinol hydrochloride],0.643 ± 0.03
17,C[C@]12CCC(=O)C(O)=C1CC[C@@H]1[C@@H]2CC[C@]2(C)C(=O)CC[C@@H]12 [Formestane],0.392 ± 0.026
18,CN(C)[C@@H]1C(=O)C(C(N)=O)=C(O)[C@@]2(O)C(=O)C3=C(O)c4c(O)cccc4[C@@](C)(O)[C@H]3[C@H](O)[C@@H]12 [Oxytetracycline dihydrate],0.0551 ± 0.00064
19,CC(C)(C)NCC(O)c1cc(Cl)c(N)c(Cl)c1 (stereo not given) [Clenbuterol hydrochloride],0.605 ± 0.12
20,CC(C)(N)Cc1ccccc1 [Phentermine hydrochloride],0.603 ± 0.13

row,SMILES,growth
1,C[N+](C)(C)CCCCCCCCCC[N+](C)(C)C [Decamethonium bromide],0.417 ± 0.017
2,Clc1ccc(C(OCCN2CCCCC2)c2ccccc2)cc1 (stereo not given) [Cloperastine hydrochloride],0.413 ± 0.033
3,OC(c1ccccc1)(c1ccccc1)C1CCNCC1 [Azacyclonol],0.523 ± 0.032
4,"CNCC(O)c1ccc(O)cc1 (racemic) [(+,-)-Synephrine]",0.58 ± 0.057
5,c1ccc2nc(N3CCNCC3)ccc2c1 [Quipazine dimaleate salt],0.47 ± 0.0099
6,CN[C@@H]1C[C@@H](c2ccc(Cl)c(Cl)c2)c2ccccc21 [Indatraline hydrochloride],0.0509 ± 0.0003
7,CN1C(=O)CCS(=O)(=O)C1c1ccc(Cl)cc1 (stereo not given) [Chlormezanone],0.615 ± 0.1
8,CC(=O)NC1CCSC1=O (racemic) [N-Acetyl-DL-homocysteine Thiolactone],0.406 ± 0.015
9,CN(C)C(=O)Oc1cccc([N+](C)(C)C)c1 [Neostigmine bromide],0.563 ± 0.068
10,CCC(=O)O[C@@](Cc1ccccc1)(c1ccccc1)[C@@H](C)CN(C)C [Levopropoxyphene napsylate],0.566 ± 0.042
11,CC(C)C[C@H](CN)CC(=O)O [Pregabalin],0.614 ± 0.019
12,COc1ccc(C(CN(C)C)C2(O)CCCCC2)cc1 (stereo not given) [Venlafaxine],0.438 ± 0.018
13,C[C@H](N)[C@H](O)c1ccc(O)c(O)c1 [Levonordefrin],0.465 ± 0.099
14,CC(=O)[C@H]1CC[C@H]2[C@@H]3CC[C@H]4C[C@H](O)CC[C@]4(C)[C@H]3C(=O)C[C@]12C [Alfaxalone],0.3925 ± 0.0021
15,C#C[C@]1(O)CC[C@H]2[C@@H]3CCC4=CC(=O)CCC4=C3C=C[C@@]21CC [Gestrinone],0.287 ± 0.011
16,Cc1cccc(C)c1NC1=NCCCS1 [Xylazine],0.487 ± 0.05
17,CCN(CC)C(C)C(=O)c1ccccc1 (stereo not given) [Amfepramone hydrochloride],0.556 ± 0.038
18,C(#CCN1CCCC1)CN1CCCC1 [Tremorine dihydrochloride],0.696 ± 0.067
19,CCN(C)C(=O)Oc1cccc([C@H](C)N(C)C)c1 [Rivastigmine],0.504 ± 0.066
20,C[C@@H]1O[C@@H](O[C@@H]2C=C3CC[C@@H]4[C@H](CC[C@]5(C)[C@@H](c6ccc(=O)oc6)CC[C@]45O)[C@@]3(C)CC2)[C@H](O)[C@H](O)[C@H]1O [Proscillaridin A],0.626 ± 0.018
